Reference: PubChem BioAssay AID651821 (The Scripps Research Institute Molecular Screening Center, 2012)
The whole screen tested about 370,000 compounds, of which about 4,700 (1.3%) were called active. The sample holds actives, similar compounds and a random draw of the others, so the mix is not that of the screen.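 Rule for the calls: active = inhibition above the plate cutoff, the mean of all test compounds on that plate plus 3 SD (cut at about 35% in these data); inactive = the rest.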

assay: small molecules binding CAG repeat RNA – biochemical, fluorescence, primary screen (AID 651821); details: r(CAG) RNA repeat, TO-PRO-1 dye displacement fluorescence; at 3 µM; active compounds read high;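 note: 0% = DMSO alone and 100% = 100 µM mitoxantrone as full dye displacement; higher means more dye released from RNA so lower well fluorescence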

inhibition, inactive:
O=C(NCc1ccc(Cl)cc1)C1CCCN(c2nc3ccccc3o2)C1 (stereo not drawn) 5.58%, Cc1cc(Br)cn2c(Cc3ccccc3C(F)(F)F)c(-c3ccc(Cl)cc3)nc12 11.8%, COC(=O)c1cc(S(=O)(=O)N2CCN(C(=O)C3CCCO3)CC2)cn1C (stereo not drawn) 1.73%, CC(NCc1ccco1)C(=O)N1CCCCC1 (stereo not drawn) 2.88%, CC(C)CNS(=O)(=O)CC1NCCc2ccccc21 (stereo not drawn) 5.19%, Nc1ncnc2c1ncn2C1OC(CO)CC1O (stereo not drawn) 0.74%, c1ccc(CN=C2Nc3ccccc3CS2)nc1 -3.75%, COc1ccc(-n2c(SCC(=O)Nc3ccc4cn[nH]c4c3)nnc2-c2cccnc2)cc1 5.12%, CCc1nnc(NC(=O)CCN(c2ccc(C)cc2)S(=O)(=O)c2ccccc2)s1 1.09%, C=CCc1ccc(OCC(O)CN2CCN(Cc3ccccc3)CC2)c(OC)c1 (stereo not drawn) -8.04%, C=CCOc1cccc(C2C(C(=O)c3ccc(C)o3)=C(O)C(=O)N2c2nnc(C)s2)c1 (stereo not drawn) 6.27%, Cc1coc2cc3oc(=O)c(CCC(=O)O)c(C)c3cc12 -1.41%, NC(=O)CCN1CCN(S(=O)(=O)/C=C/c2ccccc2)CC1 -0.01%, O=C1OC(NC(=O)c2ccccc2)C(N2CCOCC2)=C1Cl (stereo not drawn) -0.63%, CCCCNC(=O)C[C@H]1C(=O)N(Cc2ccc(OC)cc2)C2=CCCC[C@@]21C(=O)OCC -0.31%, Cc1ccc(NC(=O)N2CCC(c3nc4c(nnn4Cc4c(F)cccc4Cl)c(=O)[nH]3)CC2)cc1 3.25%, COc1ccc(-n2c(COc3ccccc3)nnc2SCC(=O)Nc2ccc3c(c2)OCO3)cc1 3.35%, CN(C)CC(=O)N[C@@H]1C[C@@H]2O[C@H](CO)CC[C@@H]2O[C@@H]1CCc1ccc(C#Cc2ccccc2)cc1 2.31%, CN(C)CCCCCN(C)Cc1cc2ccccc2o1 -1.3%, Clc1ccc(-n2c(COc3ccccc3)nnc2SCc2nc3ccccc3[nH]2)cc1 2.7%, O=C(C1CCN(S(=O)(=O)c2ccccc2)CC1)N1CCN(C2CCCCC2)CC1 2.76%, COc1cccc(CSc2nnc(-c3cccnc3)n2Cc2ccccc2)c1 3.2%, COc1ccc(NS(=O)(=O)c2cc(NC(=O)COc3ccccc3F)ccc2OC)cc1 4.34%, COC(=O)c1cc2c(c3c4cc(F)ccc4n(S(=O)(=O)c4ccccc4)c13)C(=O)N(Cc1ccccc1OC)C2 16.2%, CCc1ccccc1OCC(=O)Nc1ccc(C)c(S(=O)(=O)N2CCCCCC2)c1 3.67%, O=S1(=O)c2c(cccc2N2CCCC2)O[C@H](COCc2ccccc2)CN1C1CC1 1.71%, Brc1ccc2nc(-c3ccccc3)c(Cc3ccccc3)n2c1 13.1%, CCc1c(-c2ccccc2OC)ncn1CCc1ccccc1OC -2.09%, Cc1c(NC(=O)Nc2cccc([N+](=O)[O-])c2)c(=O)n(-c2ccccc2)n1C -1.07%, COC(=O)[C@]12C[C@H](CC(=O)N3CCOCC3)C(=O)N(Cc3ccc(Cl)cc3Cl)C1=C[C@H](C(C)C)O[C@@H]2C1CC1 4.69%, Cc1ccc(S(=O)(=O)N/N=C(\c2ccccc2)C2CC2)cc1 -0.89%, COc1ccc(/C=C2\CC3(OC(C)=O)CCCN2C3)cc1 (stereo not drawn) -0.3%, C=CCN1C(=O)[C@H](CC(=O)NCCCN2CCCC2=O)[C@@]2(C(=O)OCC)CCCC=C12 1.48%, COC(=O)C12C=C3CC(c4ccccc4)=C3C(=O)N1Cc1[nH]c3ccccc3c1C2 (stereo not drawn) 7.34%, Cc1nn2c(c1-c1ccccc1)N=C(c1ccco1)CC2c1ccccc1 (stereo not drawn) 11.8%, C[C@@H]1CN([C@H](C)CO)S(=O)(=O)c2ccc(C#C[C@@H](C)O)cc2O[C@@H]1CN(C)Cc1ccc(-c2ccccc2)cc1 4.36%, O=C(NCc1ccccc1)[C@H]1CCCN1C(=O)[C@H]1CCCN1C(=O)c1cc(F)cc(F)c1 -2.08%, COC(=O)N1Cc2ccnnc2CC1c1ccccc1Br (stereo not drawn) 3.21%, N#CC1(NC(=O)COC(=O)Cc2n[nH]c(=O)c3ccccc23)CCCCC1 -1.83%, CCOC(=O)C(=O)N(Cc1ccccc1)c1ccccc1C(=O)Nc1cc(OC)ccc1OC -0.13%, COc1cc(SC#N)ccc1N=Cc1c(C)[nH]n(-c2ccc(C)cc2)c1=O 6.39%, CCOC(=O)c1cccc(NC(=O)CN(C)S(=O)(=O)c2ccc(-c3cocn3)s2)c1 2.95%, O=C(CSc1nc2ccccc2s1)NN=Cc1ccc(O)cc1O 11%, COc1ccc(C(=O)c2c(C)oc3cc([N+](=O)[O-])c(O)c([N+](=O)[O-])c23)cc1 24.7%, CCOC(=O)C[C@H]1c2ccc(C(F)(F)F)cc2S(=O)(=O)N1c1ccccc1 4.3%, CCOC(=O)[C@]12CCCC3=C1N(CCC3)C(=O)[C@@H](CC(=O)NCc1cccs1)C2 -1.37%, CCCNC(=O)C1CC(=O)N(c2ccc(OCc3ccccc3)cc2)C1 (stereo not drawn) 1.21%, CSCC[C@H](NC(=O)OC(C)(C)C)C(=O)N/N=C/c1cc2ccc(C)cc2nc1Cl 3.07%, C=CCSc1nnc(N2C(=O)C(O)=C(C(=O)c3ccco3)C2c2ccc(F)cc2)s1 (stereo not drawn) 18.7%, Cc1cc(=O)oc2c3c(cc(OCC(=O)N[C@H](C(=O)O)c4ccccc4)c12)OC(C)(C)CC3 33.1%, O=C(CSc1nc2ccccc2nc1N1CCCCC1)N1CCN(S(=O)(=O)c2cccc([N+](=O)[O-])c2)CC1 12%, Cc1oc2c(C)c3oc(=O)c(CC(=O)N[C@@H](CC(C)C)C(=O)N[C@@H](Cc4ccccc4)C(=O)O)c(C)c3cc2c1C 15.8%, O=C(COC(=O)CCCN1C(=O)c2cccc3cccc(c23)C1=O)NC1CCS(=O)(=O)C1 (stereo not drawn) -0.32%, CC(=O)OC12CCCN(C1)/C(=C/c1ccncc1)C2 (stereo not drawn) 3.52%, CC(C)CNc1cccc2c1S(=O)(=O)N(Cc1cn(Cc3ccccc3C(F)(F)F)nn1)Cc1ccccc1O2 7.51%, CC(C)c1ccc(N2CC(C(=O)Nc3nccs3)CC2=O)cc1 (stereo not drawn) 0.86%, Cc1ccc(CSc2nc3[nH]ncc3c(=O)[nH]2)cc1 -3.55%, O=C(O)C1CC=C(Cl)CC1C(=O)NCc1ccccc1 (stereo not drawn) 1.32%, C[C@H](O)[C@@H]1C(=O)N2CCc3c([nH]c4c(-c5ccc6c(c5)OCO6)cccc34)[C@@H]2C[C@@H]1N(C)C(=O)c1ccco1 5.15%, COc1cc(/C=C/C(=O)O)cc(S(=O)(=O)Nc2ccccc2SC)c1OC 8.56%, O=C(CSc1nc2ccccc2n1Cc1ccccc1Cl)N/N=C\c1c[nH]c2ccccc12 12.2%, COc1ccccc1CCNC(=O)C1CCN(C(=O)/C=C/c2ccccc2)CC1 -7.33%, O=C(NC1CCCCN(Cc2cccc(C(F)(F)F)c2)C1=O)c1ccccc1I (stereo not drawn) -0.65%, COc1cccc(CNC(=O)[C@H]2CCCN2C(=O)[C@H]2CCCN2C(=O)c2cc(F)cc(F)c2)c1 -1.44%, O=C1CC[C@@H](COc2ccc3[nH]cc(-c4ccccc4)c3c2-c2ccccc2)N1 6.86%, COc1cccc(/C=C2\CC3(OC(C)=O)CCCN2C3)c1 (stereo not drawn) 0.45%, CCOc1ccccc1C(=O)N1CCC[C@@H]1C(=O)N1CCC[C@H]1C(=O)NCc1ccccc1 -1.61%, O=C(CCN1CCCCC1)N=Nc1c(O)[nH]c2ccccc12 4.74%, Cc1[nH]nc2c1C(c1ccc(Br)cc1)NC2=O (stereo not drawn) 2.38%, COc1ccccc1OCCn1c(SCC(N)=O)nc2ccccc21 1.66%, Cc1ccc(-n2c(SCC(=O)Nc3cccc4ccccc34)nnc2-c2ccco2)cc1 6.64%

inhibition, active:
O=C(NNc1c2ccccc2nc2ccccc12)c1cc2ccccc2cc1O 49.2%, O=C(COc1ccccc1Cl)Nc1ccc(C(=O)c2ccc(C(=O)O)cc2)cc1 41.2%, C=CCSc1nsc(NC(=O)Nc2cccc(C(C)=O)c2)n1 60.2%, Cc1c(-c2ccccc2)n[nH]c1C(=O)N=Nc1c(O)[nH]c2ccccc12 36.8%, Cc1sc(NC(=O)c2ccc3ncsc3c2)c(C(N)=O)c1C 35.7%, CCOc1ccc(-n2c(SCC(=O)Nc3cc(C(=O)O)ccc3Cl)nc3ccccc3c2=O)cc1 46.3%, Cc1ccc(-c2csc(C(C#N)=C(O)CN3CCN(C(=O)c4ccco4)CC3)n2)cc1 42.8%, CCCc1ccc(OCC(=O)NNC(=S)NC(=O)c2ccco2)cc1 36.2%, Cc1cc(/C=N/Nc2ccc([N+](=O)[O-])cn2)c(C)n1-c1cccc(C(=O)O)c1 47.8%, Cc1ccc(C(=O)O)cc1-c1ccc(/C=C2\SC(=O)N(CC(=O)Nc3ccc4c(c3)OCO4)C2=O)o1 56%, O=C(Nc1cccc(F)c1)c1cc(-c2ccco2)nc2ccccc12 35%, N#Cc1c(-c2ccccc2)nc(SCc2cccc(C(F)(F)F)c2)[nH]c1=O 91.1%, Cc1ccc(NS(=O)(=O)c2ccc(N/N=C/c3ccccc3OCC(=O)O)c([N+](=O)[O-])c2)c(C)c1 86.9%, CCSc1nsc(NC(=O)Nc2cccc(C(C)=O)c2)n1 62.7%, N#CCC(=O)Nc1ccc(C(=O)OCC(=O)Nc2sc3c(c2C#N)CCCC3)cc1 37.6%, O=C(O)c1[nH]c2ccccc2c1C(c1cccc(O)c1)c1c(C(=O)O)[nH]c2ccccc12 61.1%, CC(C)c1nc(SCC(=O)Nc2cccc(C(=O)O)c2)c2c3c(sc2n1)CCCC3 69.3%
